Test results published in PubChem BioAssay (Tox21).
Results filed as inconclusive are left out. Entries that show only a call come without a potency. Activity calls are given as the source filed them. Unless noted, calls come from the whole dose curve; as a rule, active = well fitted curve in the direction sought with a large enough effect in the repeat runs; inconclusive = weak or mixed curves; inactive = no such curve, though single readings can be large; an effect the other way counts as inactive or inconclusive.

Assays:
[1] = qHTS assay to identify small molecule antagonists of the estrogen related receptor (ERR) signaling pathway - cell viability counter screen (AID 1224818); note: potency is the fitted concentration of half-maximal effect
Summary of the method: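 Fluorescence from CellTiter-Fluor, read 30 min after reagent addition at 37 C, measured viability of ERR cells exposed to compounds for 17.5 h. Cells had settled 6 h before dosing.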

[2] = qHTS assay to identify small molecule agonists of the estrogen related receptor (ERR) signaling pathway (AID 1224820)
Summary of the method: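 An ERR cell line provided by NTP was seeded at 2,000 cells per well and allowed to settle for 6 h before compounds in DMSO were added. After 18 h at 37 C, luciferase activity was measured by One-Glo luminescence.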

[3] = system: estrogen-related receptor alpha (ERRalpha) with PGC-1alpha coactivator, human; assay: qHTS assay to identify small molecule antagonists of the estrogen related receptor signaling pathway with the pleiotropic PPARgamma coactivator (PGC) (AID 1224821; calls by dose curve; note: nearly all actives have a fitted effect of over 50% in size; note: potency is the fitted concentration of half-maximal effect)
Summary of the method: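 A PGC/ERR cell line supplied by NTP is seeded, allowed 6 h at 37 C, and treated with test compounds in DMSO for 18 h. Signal is then measured as luciferase luminescence using One-Glo.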

[4] = qHTS assay to identify small molecule antagonists of the estrogen related receptor signaling pathway with the pleiotropic PPARgamma coactivator (PGC) cell viability counter screen (AID 1224822; note: potency is the fitted concentration of half-maximal effect)
Summary of the method: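 Fluorescence read-out of CellTiter-Fluor after 30 min at 37 C; PGC/ERR cells, 2,000 per well, had been exposed to DMSO-dissolved compounds for 17.5 h following a 6 h pre-incubation.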

[5] = qHTS assay to identify small molecule agonists of the estrogen related receptor signaling pathway with the pleiotropic PPARgamma coactivator (PGC) (AID 1224823); note: potency is the fitted concentration of half-maximal effect
Summary of the method: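 Compounds dissolved in DMSO are added by pin tool to PGC/ERR cells that have settled for 6 h, and incubation continues 18 h at 37 C. Reporter output is measured as One-Glo luminescence.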

[6] = qHTS assay to identify small molecule antagonists of the estrogen related receptor (ERR) signaling pathway (AID 1224819;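 note: luminescence from an ERR-driven luciferase reporter measured with One-Glo reagent; series mostly up to about 46 µM; nearly all actives have a fitted effect of over 50% in size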)
Summary of the method: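 Luminescence readout (One-Glo, 30 min, RT) of ERR cell line after 18 h compound exposure at 37 C; cells seeded 2,000/well, pre-incubated 6 h, compounds pinned from DMSO stocks.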

| Compound | Potency [1] | Potency [2] | Potency [3] | Potency [4] | Potency [5] | Potency [6] |
| --- | --- | --- | --- | --- | --- | --- |
| CNC(=O)[C@H]1O[C@@H](n2cnc3c(NCc4cccc(I)c4)ncnc32)[C@H](O)C1O (stereo partly drawn) | inactive | inactive | inactive | inactive | 0.944 µM (active) |  |
| OC[C@H]1O[C@@H](n2cnc3cncnc32)[C@H](O)[C@@H]1O | inactive | inactive | 15 µM (active) | inactive | inactive |  |
| C[C@H](Cc1ccccc1)Nc1ncnc2c1ncn2[C@@H]1O[C@H](CO)C(O)[C@H]1O (stereo partly drawn) | inactive |  | inactive | inactive | 10.2 µM (active) | inactive |
| CN(C)C(=O)[C@H](O)[C@H](Cc1ccccc1)NC(=O)c1cc2cc(Cl)ccc2[nH]1 | inactive | inactive | inactive | inactive | inactive |  |
| NCCS(=O)O | inactive |  | inactive | inactive | inactive | inactive |
| CN1CCc2cccc3c2C1Cc1ccc(O)c(O)c1-3 (stereo not drawn) | inactive | inactive | 26.6 µM (active) |  | inactive |  |
| Nc1nc(SCc2ccc([N+](=O)[O-])cc2)c2ncn([C@@H]3O[C@H](CO)C(O)[C@H]3O)c2n1 (stereo partly drawn) | inactive | inactive | inactive | inactive | inactive |  |
| N=C(N)c1ccc(N)cc1 | inactive | inactive |  | inactive | inactive |  |
| O=c1[nH]c2cc(C(F)(F)F)ccc2n1-c1cc(C(F)(F)F)ccc1O | inactive | inactive | inactive | inactive | inactive |  |
| O=C(Nc1ccc2c(c1)CCN(Cc1ncn[nH]1)C2)c1ccccc1-c1ccc(C(F)(F)F)cc1 | inactive | inactive |  | inactive | inactive |  |
| O=C(Nc1nc2ccccc2n1CCN1CCOCC1)c1cccc([N+](=O)[O-])c1 | inactive | inactive | inactive | inactive | inactive |  |
| CCCCCCCC/C=C\CCCCCCCC(=O)NCCc1ccc(O)c(O)c1 | inactive | inactive | inactive |  | inactive |  |
| CC(C)(CO)Cc1cc(C(C)(C)C)c(O)c(C(C)(C)C)c1 | inactive | inactive |  | inactive | inactive |  |
| O=C(CCc1ccncc1)NNC(=O)N1Cc2ccccc2Oc2ccc(Cl)cc21 | inactive | inactive |  | inactive | inactive |  |
| O=C(O)c1ccccc1Nc1cccc(OCc2ccc3ccccc3n2)c1 | inactive | inactive | inactive | inactive | inactive |  |
| Cn1cc(C(F)(F)F)nc1-c1ccc(OCC(O)CNCCOc2ccc(O)c(C(N)=O)c2)cc1 (stereo not drawn) | inactive | inactive |  | inactive | inactive |  |
| COc1cc2nc(N3CCCN(C)CC3)nc(NC3CCN(Cc4ccccc4)CC3)c2cc1OC | 24.6 µM (active) | inactive | 28.7 µM (active) | 10.6 µM (active) | inactive |  |
| C[C@@]1(C2CCCC2)Cc2cc(OCC(=O)O)c(Cl)c(Cl)c2C1=O | inactive | inactive |  | inactive | inactive |  |
| O=C(CCSCc1ccco1)NNC(=O)N1Cc2ccccc2Oc2ccc(Cl)cc21 | inactive | inactive |  | inactive | inactive |  |
| O=[N+]([O-])c1ccc(CNc2nc(NCc3cccc(C(F)(F)F)c3)nc3nc[nH]c23)cc1 | inactive | inactive |  | inactive | inactive |  |
| O=c1cc(N2CCOCC2)oc2c(-c3ccccc3)cccc12 | inactive | inactive |  | inactive | inactive |  |
| N=C(N)c1ccc(OCCCCCOc2ccc(C(=N)N)cc2)cc1 (tested in a mixture with another compound) | inactive | inactive |  | inactive | inactive |  |
| O=C(O)c1ccccc1Nc1ccccc1 | inactive | inactive |  | inactive | inactive |  |
| O=C1C2C=CC=CC2=NC(=S)N1CCN1CCC(=C(c2ccc(F)cc2)c2ccc(F)cc2)CC1 (stereo not drawn) | inactive | inactive | 25.6 µM (active) |  | inactive |  |
| c1ccc(C(NCc2cccnc2)(c2ccccc2)c2ccccc2)cc1 | inactive | inactive | 24.6 µM (active) |  | inactive |  |
| c1ccc(CN2CCC3(CCCc4ccccc43)CC2)cc1 | inactive | inactive | inactive |  | inactive |  |
| c1ccc(C(NCCNC(c2ccccc2)c2ccccc2)c2ccccc2)cc1 | inactive | inactive |  | inactive | inactive |  |
| COc1ccc(CCn2nnnc2C2(c3ccc(C)cc3)CC2)cc1 | inactive | inactive | inactive | inactive | inactive |  |
| Nc1nc(Cl)nc2c1ncn2[C@@H]1O[C@H](COP(=O)(O)OP(=O)(O)OP(=O)(O)O)C(O)[C@H]1O (stereo partly drawn) | inactive | inactive | inactive | inactive | 1.33 µM (active) |  |
